# In the library only some 5.7% were active in any assay of this set; here they are far more common.
# DAX1 inh-1 = DAX1 (NR0B1) inhibitors on StAR promoter, primary screen, cell-based, luminescence, SF-1 (NR5A1), full-length DAX-1. HEK293T StAR-luciferase reporter, SF-1/DAX-1 repression relief. inhibition, % at 6.8 µM. 370,000 compounds, 1.1% hits. AID 652010, 2013;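 active means inhibition above the mean over all tested compounds plus 3 SD, cut at about 3.6% in these data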;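 further: higher inhibition means more luminescence from relief of DAX-1 repression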
# ssDAF-12 act = S. stercoralis DAF-12 nuclear receptor activators, primary screen, cell-based, luminescence, HEK293, GRIP1 co-expression, lit1-tk-luc | HEK293 ssDAF-12/GRIP1 lit1-tk-luc reporter; % of 3 µM dafachronic acid response | 370,000 compounds, 1% hits | activation, % at 6.8 µM | Nuclear hormone receptor DAF-12 (Strongyloides stercoralis);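 active means activation above the mean over all tested compounds plus 3 SD, cut at about 0.9% in these data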
# DAX1 inh-2 = DAX1 (NR0B1) inhibitors, primary screen, cell-based, HEK293, Gal4-DAX1, luciferase luminescence; AID 504766, 2011; HEK293 Gal4-DAX1 luciferase reporter; inhibition, % at 6.75 µM; 340,000 compounds, 0.99% hits; Nuclear receptor subfamily 0 group B member 1 (Homo sapiens), P51843;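 active means inhibition above the mean over all tested compounds plus 3 SD, cut at about 4.2% in these data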;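 further: inhibition shows as a rise in luminescence from relieved DAX1 repression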
# AHR act = AHR activators, primary screen, cell-based, luminescence, luciferase reporter, human | Aryl hydrocarbon receptor (Homo sapiens), P35869 | AHR-responsive luciferase reporter cells | activation, % at 5 µM | 320,000 compounds, 2.5% hits; in the data active means activation above about 47%
# hgDAF-12 ag = H. glycines DAF-12 receptor agonists, primary screen, cell-based, luminescence, HEK293, GAL4 fusion, UAS-luciferase. HEK293 GAL4-hgDAF12 UAS-luciferase reporter, agonist luminescence; normalized to butyrate control. activation, % at 6.8 µM. 370,000 compounds, 1.8% hits;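 active means activation above a cutoff set at the mean of all screened compounds plus 3 SD, cut at about 10% in these data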
# hcDAF-12 act = H. contortus DAF-12 nuclear receptor activators, primary screen, cell-based, luminescence, HEK293, lit1-tk-luc reporter. HEK293 hcDAF-12 lit1-tk-luc reporter; 0% DMSO, 100% Δ7-dafachronic acid. activation, % at 6.8 µM. 370,000 compounds, 1.4% hits. AID 652067, 2013;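 active means activation above the mean of all tested compounds plus 3 SD, cut at about 5.5% in these data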
# AHR act confirm = AHR activators, confirmation, cell-based, luminescence, luciferase reporter, human; activation, % at 9 µM; AID 2845, 2010; shares compounds with AHR act; 2,300 compounds, 87% hits; human cells, AHR-responsive luciferase reporter; in the data active means activation above about 49%;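 further: HepG2 hepatoma cells carrying a DRE-driven firefly luciferase reporter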
# PXR counter = human PXR activators, counter-screen for AHR activator project, cell-based, luciferase luminescence | shares compounds with AHR act | cell-based PXR reporter | activation, % at 11.6 µM | 2,300 compounds, 88% hits; in the data active means activation above about 11%;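 further: human hepatoma DPX-2 cells expressing full-length human PXR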
# Target sequence (O75469 whole entry, looked up): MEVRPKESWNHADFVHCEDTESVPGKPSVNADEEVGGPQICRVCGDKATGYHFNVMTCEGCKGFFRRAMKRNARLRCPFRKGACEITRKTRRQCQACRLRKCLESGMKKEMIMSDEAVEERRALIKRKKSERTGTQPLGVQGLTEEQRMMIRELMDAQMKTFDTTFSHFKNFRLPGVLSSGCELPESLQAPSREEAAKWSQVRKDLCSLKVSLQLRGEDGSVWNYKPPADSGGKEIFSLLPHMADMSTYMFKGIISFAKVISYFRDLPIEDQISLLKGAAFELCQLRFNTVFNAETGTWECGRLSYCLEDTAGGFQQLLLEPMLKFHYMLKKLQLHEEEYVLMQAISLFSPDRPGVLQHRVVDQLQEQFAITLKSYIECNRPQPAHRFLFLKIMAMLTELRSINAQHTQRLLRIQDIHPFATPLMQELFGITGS
# A number is an active result; – = inactive; · = no result given.
SMILES,DAX1 inh-1,ssDAF-12 act,DAX1 inh-2,AHR act,hgDAF-12 ag,hcDAF-12 act,AHR act confirm,PXR counter
Cc1ccc2nc(N/N=C/c3ccco3)cc(C)c2c1,–,–,–,121,11,–,177,23
O=C(Nc1ccccc1C(=O)NCCc1ccccc1)c1ccco1,–,–,–,110,11,–,102,42
CCOC(=O)N1CCN(C(=O)C2CCC(=O)N(Cc3cccc(C(F)(F)F)c3)C2)CC1 (stereo not drawn),–,–,–,–,–,–,·,·
CC(=O)Nc1ccc(/C=N/Nc2nc3ccccc3[nH]2)cc1,–,–,–,156.8,–,–,106.7,13.0
CCOc1ccc(/C=N/NC(=O)c2cc3c(OC)cc(OC)cc3[nH]2)cc1OC,–,–,–,84.9,–,–,86.1,21.0
Cn1c(=O)[nH]c(Nc2ccccc2)c([N+](=O)[O-])c1=O,–,–,–,–,–,–,·,·
COc1cccc(C2=NC(C)(C)NC(c3ccccc3O)C2)c1 (stereo not drawn),–,–,–,82.3,–,–,–,52.0
CC(C)C(=O)Nc1ccc(Cl)cc1-c1nc2ccccc2[nH]c1=O,–,–,–,79,–,–,76,12
Cc1ccc2c(c1)c1nnc(SCC(=O)NC3CC3)nc1n2C,–,–,–,79,–,–,100,19
O=C(/C=C/c1ccc(Cl)c(Cl)c1)Nc1cccnc1,–,–,–,–,–,–,·,·
O=C(Nc1cccc(-c2cn3c(n2)SCC3)c1)c1ccc2ccccc2n1,–,–,–,93.7,12.1,–,54.2,39.0
Nc1ccc(Nc2nc(-c3cccs3)cs2)cc1,–,–,–,117.1,–,–,–,16.2
Cc1ccc(C)c2sc(NC(=O)C3CC3)nc12,–,–,–,92,–,–,121,·
Cc1ccc(CS(=O)(=O)CCC(=O)N2CCOCC2)cc1,–,–,–,–,–,–,·,·
CCOc1ccccc1NC(=O)Cn1nnc(C(=O)NCc2ccc3c(c2)OCO3)c1N,–,–,–,–,–,–,·,·
CCc1ccc(Nc2n[n+](-c3ccccc3)c(-c3ccc(OCc4ccccc4)cc3)s2)cc1,–,–,–,–,–,–,·,·
CCCCCNC(=O)c1cccc(S(=O)(=O)N2CC3(C)CC2CC(C)(C)C3)c1 (stereo not drawn),–,–,–,–,–,–,·,·
Cc1occc1-c1nnc(SCC(=O)NCCc2ccccc2)o1,–,–,–,–,–,–,·,·
Cc1ccc(O)c(C2=NCCNC(C(F)(F)F)=C2)c1,–,–,–,–,–,–,·,·
CN1CCN(CCCNC(=O)c2cc3c(-c4ccc(Cl)cc4)nn(C)c3s2)CC1,–,–,–,97.8,–,5.6,101.7,·
COc1ccc(-c2csc(-n3ncc(-c4ccccn4)c3N)n2)cc1,–,–,–,–,–,–,·,·
C/C(=N\NC(=O)c1c[nH]c2ccccc12)c1ccc(C)s1,–,–,–,91.7,–,–,125.7,59.4
COc1cc2c(cc1NC(=O)C(C)OC(=O)/C=C/c1ccc(OC(F)F)cc1)oc1ccccc12 (stereo not drawn),–,–,–,144,–,8.2,107,30
CN(CC(=O)Nc1ccc(N2CCOCC2)cc1)C(=O)CCNC(=O)c1ccc(Br)cc1,–,–,–,–,–,–,·,·

# Assay outcomes from PubChem BioAssay.
